Screening results as filed in PubChem.
ERa coact inh – ER-alpha (human) coactivator binding inhibition; P03372; TR-FRET ER-alpha LBD / SRC-1 peptide, estradiol-bound; inhibition, % at 25.6 µM; 86,000 compounds, 1.7% hits; AID 629; in the data active means inhibition above about 50%;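 further: 0% = receptor plus peptide control and 100% = peptide only without receptor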
CD11b adhes inh – CD11b/CD18-fibrinogen binding inhibition | P05107+P11215 | K562 CD11b/CD18 adhesion to fibrinogen, ATPlite luminescence; Mn2+ added to activate the integrin | inhibition, % at 10 µM | 93,000 compounds, 0.54% hits;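 active means primary inhibition of 50% or more at 10 µM, then 40% or more on retest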
Target sequence (P05107 whole entry, looked up, other chains not shown): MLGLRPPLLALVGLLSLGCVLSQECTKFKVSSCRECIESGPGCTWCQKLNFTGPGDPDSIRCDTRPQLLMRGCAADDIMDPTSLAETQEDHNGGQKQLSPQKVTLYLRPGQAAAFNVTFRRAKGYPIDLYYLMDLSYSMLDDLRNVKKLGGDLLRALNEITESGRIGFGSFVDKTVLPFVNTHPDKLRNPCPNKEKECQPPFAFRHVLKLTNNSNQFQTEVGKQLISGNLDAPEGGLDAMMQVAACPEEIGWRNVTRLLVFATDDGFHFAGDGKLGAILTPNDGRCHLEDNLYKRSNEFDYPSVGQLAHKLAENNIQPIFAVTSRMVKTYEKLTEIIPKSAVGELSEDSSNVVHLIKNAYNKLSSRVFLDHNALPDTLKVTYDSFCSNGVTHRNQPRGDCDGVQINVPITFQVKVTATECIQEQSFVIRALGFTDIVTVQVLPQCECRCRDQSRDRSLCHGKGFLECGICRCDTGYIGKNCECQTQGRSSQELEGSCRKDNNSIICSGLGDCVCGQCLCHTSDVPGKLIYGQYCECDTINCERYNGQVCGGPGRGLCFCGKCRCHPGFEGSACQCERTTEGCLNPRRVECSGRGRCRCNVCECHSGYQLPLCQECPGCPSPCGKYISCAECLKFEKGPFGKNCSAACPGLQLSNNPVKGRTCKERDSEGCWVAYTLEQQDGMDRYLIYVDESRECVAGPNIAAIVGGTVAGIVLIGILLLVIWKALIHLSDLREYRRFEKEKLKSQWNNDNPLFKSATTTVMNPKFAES
ERb coact inh – ER-beta (human) coactivator binding inhibition; TR-FRET ER-beta LBD / SRC1-Cy5 peptide binding; receptor agonist-loaded with 1 µM estradiol; inhibition, % at 25.6 µM; 86,000 compounds, 1.3% hits;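 active means compounds whose percent inhibition of the receptor-coactivator binding signal exceeds about 50% in the single-dose screen, limit read from the data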;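 further: 0% = receptor plus peptide wells without compound and 100% = peptide-only wells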
Mac1 fbg enh – increases human CD11b/CD18 adhesion to fibrinogen | P05107+P11215 | K562 CD11b/CD18 adhesion to fibrinogen, ATPlite luminescence | activation, % at 10 µM | 93,000 compounds, 0.07% hits | AID 1499;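 active means 10 µM primary screen giving 50% or more activity, confirmed by 40% or more on retest at that dose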
ERa SRC1 pot – enhances coactivator binding to human estrogen receptor alpha; P03372; TR-FRET ERalpha-LBD/SRC-Cy5 coactivator binding, 2 h; 100 = basal binding, no effect; coactivator binding (% of control), % at 25.6 µM; 86,000 compounds, 1.3% hits; AID 639; in the data active means activity above about 200%;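 further: binding measured in presence of low estradiol as agonist stimulus; 0% = peptide alone without receptor and 100% = receptor with peptide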
* hit, by the source's call; [ ] = another dose, or the depositor's remark. An excerpt weighted towards active compounds, which were near 3.1% of everything screened.

Results for Fc1ccc2c(c1)C(c1ccncc1)=NNC(c1cccnc1)=N2 ?
CD11b adhes inh: -3; Mac1 fbg enh: 4

What do the screens show for `Cc1sc(NC(=O)CSc2nnc(COc3ccc(Cl)cc3)n2C)c(C#N)c1C`?
ERa coact inh: 41; CD11b adhes inh: -9; ERb coact inh: 42; Mac1 fbg enh: -3; ERa SRC1 pot: 317*[fluorescence artefact?]

Results for O=C(Cc1ccccc1)Nc1ccc2oc(-c3ccncc3)nc2c1 ?
ERa coact inh: 51*[fluorescence artefact?]; CD11b adhes inh: 5; ERb coact inh: 47; Mac1 fbg enh: 2; ERa SRC1 pot: 299*[fluorescence artefact?]

What do the screens show for `CCOc1cccc2sc(NC(=O)c3ccc(Br)s3)nc12`?
ERa coact inh: 45; CD11b adhes inh: 7; ERb coact inh: 48; Mac1 fbg enh: 2; ERa SRC1 pot: 433*[fluorescence artefact?]

How did CS(=O)(=O)Nc1ccc(C(=O)N2CCN(c3ccccc3)CC2)cc1 do in these assays?
ERa coact inh: -1; CD11b adhes inh: -2; ERb coact inh: -8; Mac1 fbg enh: -2; ERa SRC1 pot: 92

How did CCOc1ccc(-c2cc(CCCC(=O)NCc3ccco3)no2)cc1 do in these assays?
ERa coact inh: -43; CD11b adhes inh: 8; ERb coact inh: -2; Mac1 fbg enh: 1; ERa SRC1 pot: 204*

What do the screens show for `CC(Sc1nc(-c2ccccc2)cs1)C(=O)Nc1ccc(Cl)cn1` (centres undefined)?
CD11b adhes inh: 21; Mac1 fbg enh: 4

How did COc1ccccc1N1CCN(C(=O)c2cc3c(s2)CCC3)CC1 do in these assays?
ERa coact inh: 64*; CD11b adhes inh: 48; ERb coact inh: 43; Mac1 fbg enh: 70*; ERa SRC1 pot: 61

What do the screens show for `COC(=O)CCC(NC(=O)OCc1ccccc1)C(=O)NC(CC(C)C)C(=O)OC` (centres undefined)?
ERa coact inh: -3; ERb coact inh: -4; ERa SRC1 pot: 105

How did CCCCNc1nc2ccccc2[nH]1 do in these assays?
ERa coact inh: -3; CD11b adhes inh: -1; ERb coact inh: -7; Mac1 fbg enh: 1; ERa SRC1 pot: 88

Results for O=C(CSC1=NS(=O)(=O)c2ccccc21)Nc1ccccc1 ?
ERa coact inh: 38; CD11b adhes inh: 72*; ERb coact inh: 16; Mac1 fbg enh: -6; ERa SRC1 pot: 89

What do the screens show for `NNC(=O)Cn1c(SCc2ccccc2)nc2ccccc21`?
ERa coact inh: 2; CD11b adhes inh: -9; ERb coact inh: -2; Mac1 fbg enh: 0; ERa SRC1 pot: 115

How did Cc1c(-c2cccc(NC(=O)c3cccs3)c2)nc2ncccn12 do in these assays?
CD11b adhes inh: 8; Mac1 fbg enh: 0

What do the screens show for `COc1ccc(Cn2c(-c3ccc(C)cc3)c[n+]3ccccc23)cc1`?
CD11b adhes inh: 34; Mac1 fbg enh: 0

What do the screens show for `O=C(Oc1ccc2c(c1)OCO2)c1cc2c(s1)CCC2`?
ERa coact inh: 93*[fluorescence artefact?]; CD11b adhes inh: 8; ERb coact inh: 83*; Mac1 fbg enh: 3; ERa SRC1 pot: 11

What do the screens show for `COc1ccc(C(=O)CN2C(=O)C(C)(C)Oc3ccc(C(=O)N4CCCCCC4)cc32)cc1`?
ERa coact inh: 9; CD11b adhes inh: -1; ERb coact inh: -4; Mac1 fbg enh: 2; ERa SRC1 pot: 93

How did CCC1(C)NC(=O)N(CC(=O)Nc2sc3c(c2C(N)=O)CCC3)C1=O (centres undefined) do in these assays?
ERa coact inh: 76*; CD11b adhes inh: -5; ERb coact inh: 83*[fluorescence artefact?]; Mac1 fbg enh: -1; ERa SRC1 pot: 22

What do the screens show for `CCOc1cc(-n2cnnn2)c(OCC)cc1NC(=O)c1cc2ccc(N(CC)CC)cc2oc1=O`?
ERa coact inh: 84*[fluorescence artefact?]; ERb coact inh: 53*[fluorescence artefact?]; ERa SRC1 pot: 191

How did CC1CC(C)CN(S(=O)(=O)c2ccc(C(=O)Nc3sccc3C(N)=O)cc2)C1 (centres undefined) do in these assays?
ERa coact inh: 15; CD11b adhes inh: 6; ERb coact inh: 21; Mac1 fbg enh: 10; ERa SRC1 pot: 253*[fluorescence artefact?]

How did Cc1sc2ncn(CC(=O)NCCc3ccccc3)c(=O)c2c1C do in these assays?
ERa coact inh: 15; CD11b adhes inh: 15; ERb coact inh: 18; Mac1 fbg enh: -4; ERa SRC1 pot: 101

What do the screens show for `N#C/C(=N\Nc1ccc(Cl)cc1)C(=O)c1ccccc1`?
CD11b adhes inh: 94*; Mac1 fbg enh: -8

How did CCCn1ncc(OC)c(Cl)c1=O do in these assays?
CD11b adhes inh: -2; Mac1 fbg enh: -2

How did COc1ccc(-c2ccc(-c3noc(-c4ccccc4)n3)c(OC)n2)cc1 do in these assays?
ERa coact inh: 40; CD11b adhes inh: -20; ERb coact inh: 44; Mac1 fbg enh: -1; ERa SRC1 pot: 139

Results for CCOC(=O)c1cc(CC)sc1NC(=O)c1ccc2c(c1)OCCO2 ?
ERa coact inh: 26; CD11b adhes inh: 10; ERb coact inh: 30; Mac1 fbg enh: 5; ERa SRC1 pot: 466*[fluorescence artefact?]

How did Cc1ncc(CCl)c2c1OC(C)(C)OC2 do in these assays?
ERa coact inh: -35; ERb coact inh: -28; ERa SRC1 pot: 99

Results for CCOC(=O)c1sc(NC(=O)CSc2nc3c(cc2C#N)CCCCCC3)c(C#N)c1C ?
ERa coact inh: 25; CD11b adhes inh: 92; ERb coact inh: 37; Mac1 fbg enh: -6; ERa SRC1 pot: 366*[fluorescence artefact?]

How did CCOC(=O)c1c(NC(=O)CSc2nnc(CNC(=O)c3ccco3)n2C)sc2c1CCC2 do in these assays?
ERa coact inh: 65*; CD11b adhes inh: 12; ERb coact inh: 23; Mac1 fbg enh: 0; ERa SRC1 pot: 76

How did Cc1ccc(NC(=O)CSc2nnc(-c3ccco3)c(-c3ccco3)n2)cc1 do in these assays?
ERa coact inh: 81*[fluorescence artefact?]; CD11b adhes inh: 15; ERb coact inh: 74*[fluorescence artefact?]; Mac1 fbg enh: -2; ERa SRC1 pot: 43

How did Cc1cc(N2CCN(C(=O)c3ccco3)CC2)n2nc(-c3cccc(Cl)c3)cc2n1 do in these assays?
ERa coact inh: 29; CD11b adhes inh: 16; ERb coact inh: 57*[fluorescence artefact?]; Mac1 fbg enh: 20; ERa SRC1 pot: 107

How did Cc1sc2nc(SCC(=O)NCc3ccco3)n(-c3ccccc3)c(=O)c2c1C do in these assays?
ERa coact inh: 15; CD11b adhes inh: -10; ERb coact inh: 6; Mac1 fbg enh: -4; ERa SRC1 pot: 229*[fluorescence artefact?]

What do the screens show for `CCOc1ccc(C/C(N)=N/n2cnnc2)cc1`?
ERa coact inh: 0; CD11b adhes inh: 8; ERb coact inh: 38; Mac1 fbg enh: -4; ERa SRC1 pot: 109

Results for COc1ccc(NC(=O)Cn2c(=O)n(CC(=O)NCc3ccco3)c(=O)c3ccccc32)cc1OC ?
CD11b adhes inh: 2; Mac1 fbg enh: -4
